Test results reported in PubChem BioAssay (NCI).
The panel holds about 83,000 compounds, 20% with a hit somewhere; the sample as a whole holds those more often.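 Negative percent growth values reflect cell death: -40 means 40% of the cells present at the start died, and -100 means all died.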 Unmarked numbers belong to inactive results. Active and inactive are the calls of the source. How the source made its calls: active means growth percent below 10; inactive means the rest.

How the values were obtained:
Experiment in all cases: NCI-60 one-dose screen, 48 h (100 = growth as untreated, 0 = no growth, -100 = all killed)
NCI-H23 lung = conditions: 10 µM unless noted
NCI-H226 lung = conditions: 10 µM unless noted
NCI-H322M lung = conditions: 10 µM unless noted
HOP-62 NSCLC = conditions: 10 µM unless noted
NCI-H460 lung = conditions: 10 µM unless noted
HOP-92 NSCLC = conditions: 10 µM unless noted
NCI-H522 lung = conditions: 10 µM unless noted
A549/ATCC NSCLC = conditions: 10 µM unless noted
786-0 renal = conditions: 10 µM unless noted
COLO 205 colon = conditions: 10 µM unless noted
DU-145 prostate = conditions: 10 µM unless noted
K-562 leukemia = conditions: 10 µM unless noted
MALME-3M melanoma = conditions: 10 µM unless noted
MDA-MB-231 breast = conditions: 10 µM unless noted
RXF 393 renal = conditions: 10 µM unless noted
SF-268 CNS = conditions: 10 µM unless noted
SF-295 CNS = conditions: 10 µM unless noted
SF-539 CNS = conditions: 10 µM unless noted
UACC-257 melanoma = conditions: 10 µM
M14 melanoma = conditions: 10 µM unless noted

| Structure (SMILES) | growth (NCI-H23 lung) | growth (NCI-H226 lung) | growth (NCI-H322M lung) | growth (HOP-62 NSCLC) | growth (NCI-H460 lung) | growth (HOP-92 NSCLC) | growth (NCI-H522 lung) | growth (A549/ATCC NSCLC) | growth (786-0 renal) | growth (COLO 205 colon) | growth (DU-145 prostate) | growth (K-562 leukemia) | growth (MALME-3M melanoma) | growth (MDA-MB-231 breast) | growth (RXF 393 renal) | growth (SF-268 CNS) | growth (SF-295 CNS) | growth (SF-539 CNS) | growth (UACC-257 melanoma) | growth (M14 melanoma) |
| --- | --- | --- | --- | --- | --- | --- | --- | --- | --- | --- | --- | --- | --- | --- | --- | --- | --- | --- | --- | --- |
| COc1ccc(-c2nc(-c3ccccc3)c(-c3ccccc3)n2C2CC2)cc1OC1CCCCC1 | 72.6% | 94% | 80.4% | 85% | 30.9% | 90.2% | 64.2% | 53.3% | 74% | 79.9% | 73.2% | 31.4% | 76.5% | 61.2% | 73.7% | 56.3% | 54.8% | 81% | 85.1% | 76.7% |
| COc1ccc(-c2nc(-c3nc4ccc(F)cc4[nH]3)cc3c2[nH]c2ccccc23)cc1 | 53.3% | 70.6% | 19% | 48.7% | 10.5% | 31.8% | 44.4% | 14.3% | 63.2% | 44.1% | 25.6% | 20.3% | 39.1% | 43.6% | 56.5% | 41.3% | 55.5% | 69.1% | 9.58% (active) | 36% |
| Nc1nc(N)c2nc(CNc3ccc(C(=O)CC(CCC(=O)O)C(=O)O)cc3)cnc2n1 (stereo unspecified) | 31.4% | 38.2% | 47.5% | 39.8% | 19.8% | -3.77% (active) | -9.57% (active) | 2.47% (active) | 20.9% | 66% | 28.9% | 58.3% | 111% | 101% | 19.3% | 29.7% | 37.8% | 20.5% | – | 27.1% |
| O=C1NCC(c2cc3ccccc3[nH]c2=O)Nc2ccccc21 (stereo unspecified) | 97.4% | 98.4% | 100% | 90.6% | 105% | 104% | 88.6% | 92.4% | 100% | 107% | 111% | 90.2% | 96.8% | 97.9% | 90.7% | 99.9% | 106% | 96.5% | – | 101% |
| COc1ccc(/C(=N/O)c2cc(OC)c(OC)c(OC)c2)c(OC)c1N | 51.9% | 80.7% | 48.4% | 33.7% | 14.5% | 53.2% | 0.281% (active) | 45.6% | 30.6% | 20.2% | 39% | 14.7% | 53.1% | 55.3% | 23.2% | 49.1% | 6.4% (active) | 3.96% (active) | – | 21% |
| O=S(=O)(NCCCNc1cc(-c2cn(-c3ccccc3)nc2-c2cccc(O)c2)ccn1)c1ccc(Br)cc1 | 25.2% | 22.2% | 20.7% | 15.8% | 5.69% (active) | -5.67% (active) | 25.6% | 17.4% | -9.38% (active) | -70.3% (active) | 31.3% | -21.3% (active) | -27.3% (active) | -20.7% (active) | 2.04% (active) | 17.9% | -55.2% (active) | 18.9% | – | 0.533% (active) |
| COc1ccc2c(c1)C=CC(C#N)N2C(=O)c1ccccc1 (stereo unspecified) | 26.4% | 61.6% | 53.9% | 34.6% | 5.09% (active) | 34% | 1.91% (active) | 21.2% | 23.4% | -43.7% (active) | 3.08% (active) | 7.66% (active) | 66.8% | 25.4% | 30.4% | 34% | -1.96% (active) | -21.2% (active) | – | 15.9% |
| CCC#CC[C@H]1C/C=C2/C(=O)C=C[C@@H]2C/C=C\CCCC(=O)O1 | 20.4% | -26.6% (active) | 45.4% | -3.46% (active) | -38.1% (active) | -5.7% (active) | -29% (active) | 0.732% (active) | -37.9% (active) | -22.7% (active) | 9.38% (active) | 2.38% (active) | 1.52% (active) | 16.1% | -65.4% (active) | 5.57% (active) | 4.47% (active) | 8.07% (active) | – | 2.84% (active) |
| CCC(=O)Oc1ccc2c(c1)CC[C@@H]1[C@@H]2CC[C@]2(C)C[C@H](OC(=O)CC)C[C@@H]12 | 79.1% | 99.9% | 92.6% | 64.1% | 62.6% | 62.8% | 32.1% | 71.5% | 67.9% | 118% | 79.2% | 29.4% | 80.1% | 71.4% | 86.2% | 80.1% | 51.6% | 76.6% | – | 50.5% |
| O=C(/C=C/CN1CCCCC1)Nc1cc2c(Nc3ccc(F)c(Cl)c3F)ncnc2cc1OCCOC(F)F | 26.3% | 28.6% | 5.03% (active) | 20.6% | 21.7% | -39.2% (active) | -32% (active) | 18.2% | 10.7% | 24.8% | 17.6% | 7.24% (active) | 25.8% | -4.23% (active) | -17.1% (active) | 16.1% | 28.1% | 16.8% | – | 34.2% |
| O=[N+]([O-])c1c(S(=O)(=O)O)cc2cc(S(=O)(=O)O)ccc2c1[N+](=O)[O-] | 90.6% | 108% | 92.6% | 109% | 105% | 103% | 86.1% | 98.9% | 103% | 117% | 107% | 95.7% | 91% | 99.7% | 109% | 99.5% | 105% | 98.4% | – | 99.8% |
| C/C(=C\c1csc(C)n1)[C@@H]1C[C@@H]2O[C@]2(C)CCC[C@H](C)[C@H](O)[C@@H](C)C(=O)C(C)(C)[C@@H](O)CC(=O)N1 | -70% (active) | -60.3% (active) | -83.3% (active) | -69.5% (active) | -85.5% (active) | -47.2% (active) | -81.4% (active) | -79.8% (active) | -22.5% (active) | -62.5% (active) | -78.9% (active) | 1.67% (active) | 66.3% | -54.7% (active) | -83.3% (active) | -47.8% (active) | -64.6% (active) | -87.4% (active) | – | -44.1% (active) |
| O=C(OCCCCOC(=O)n1cnc2ccccc21)n1cnc2ccccc21 | 99.7% | 97.4% | 105% | 98.3% | 103% | 88.8% | 91.3% | 92.5% | 105% | 103% | 105% | 101% | 101% | 94.7% | 107% | 98.8% | 98.3% | 102% | – | 102% |
| O=[N+]([O-])c1ccc(S(=O)(=O)N2CCN(c3ccnc4cc(Cl)ccc34)CC2)c([N+](=O)[O-])c1 | 97.2% | 83.7% | 107% | 96.4% | 99.2% | 82.1% | 46.1% | 99.2% | 80.8% | 91.4% | 92.3% | 18% | 76.2% | 85.3% | 74% | 86% | 100% | 93.5% | – | 92.2% |
| O=C(NCCc1c[nH]c2ccccc12)C1Cc2ccccc2CN1C(=O)c1ccco1 (stereo unspecified) | 127% | 106% | 87.3% | 94.6% | 114% | 29.9% | 78.6% | 97.7% | 104% | 134% | 114% | 71.5% | 96.2% | 96.2% | 154% | 111% | 113% | 103% | – | 107% |
| O=C1CCCCN1CCCCC#Cc1ccccc1C#Cc1ccccn1 | 101% | 92% | 85.7% | 101% | 115% | 73.2% | 112% | 112% | 102% | 103% | 109% | 93.6% | 100% | 102% | 56.6% | 107% | 109% | 103% | – | 112% |
